Reference: ChEMBL document CHEMBL3988442, “University of Dundee, Small-Polar-MMV Screening Library” (2021)
For some assays here: Measured potencies and affinities stand elsewhere.

Experiments:
Parameters in all cases: scale not given: direction of the effect not stated beside the values
[1] = target: Protein translocase subunit SecA (Escherichia coli (strain K12)) (UniProt P10408); assay: Assay to Identify E. coli SecA ATPase Inhibitors; type: functional; conditions: 30 µM
[2] = target: T1, Ubiquitin-activating enzyme e1, putative (Leishmania donovani (strain BPK282A1)) (UniProt E9BSI1); assay: Leishmania donovani Ubiquitin Activating Enzyme (LdE1); type: functional; conditions: 30 µM
T1 sequence (whole entry): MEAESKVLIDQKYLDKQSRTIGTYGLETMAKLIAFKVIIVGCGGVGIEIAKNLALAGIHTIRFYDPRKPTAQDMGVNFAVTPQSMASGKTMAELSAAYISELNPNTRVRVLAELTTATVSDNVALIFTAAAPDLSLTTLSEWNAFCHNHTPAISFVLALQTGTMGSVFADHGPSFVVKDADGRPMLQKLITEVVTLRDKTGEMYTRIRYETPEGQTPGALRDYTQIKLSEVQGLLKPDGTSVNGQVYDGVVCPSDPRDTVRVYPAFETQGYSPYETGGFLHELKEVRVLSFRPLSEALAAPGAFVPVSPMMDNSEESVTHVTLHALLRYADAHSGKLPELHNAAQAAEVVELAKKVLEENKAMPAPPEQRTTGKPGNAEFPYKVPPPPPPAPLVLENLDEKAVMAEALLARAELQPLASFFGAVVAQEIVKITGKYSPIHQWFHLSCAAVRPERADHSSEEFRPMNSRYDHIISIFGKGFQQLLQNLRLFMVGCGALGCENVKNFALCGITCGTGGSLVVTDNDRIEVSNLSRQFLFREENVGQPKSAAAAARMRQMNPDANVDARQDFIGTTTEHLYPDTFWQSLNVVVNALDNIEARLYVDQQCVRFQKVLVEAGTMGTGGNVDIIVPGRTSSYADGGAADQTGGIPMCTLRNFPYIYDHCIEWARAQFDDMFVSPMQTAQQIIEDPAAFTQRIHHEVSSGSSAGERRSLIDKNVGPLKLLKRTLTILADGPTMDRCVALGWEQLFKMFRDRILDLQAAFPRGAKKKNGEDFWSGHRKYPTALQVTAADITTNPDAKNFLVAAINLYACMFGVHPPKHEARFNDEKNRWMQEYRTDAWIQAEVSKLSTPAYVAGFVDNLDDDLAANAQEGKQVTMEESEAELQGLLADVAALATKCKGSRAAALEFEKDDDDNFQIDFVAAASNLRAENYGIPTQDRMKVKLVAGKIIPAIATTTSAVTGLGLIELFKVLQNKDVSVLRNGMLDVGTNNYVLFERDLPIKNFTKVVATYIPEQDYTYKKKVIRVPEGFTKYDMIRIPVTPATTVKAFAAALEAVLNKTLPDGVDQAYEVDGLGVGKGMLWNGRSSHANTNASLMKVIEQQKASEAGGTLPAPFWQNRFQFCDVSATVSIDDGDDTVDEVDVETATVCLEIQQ

[3] = target: AMP-activated protein kinase, AMPK (Homo sapiens) (UniProt P54646+O43741+P54619+Q9UGJ0+Q9Y478+Q13131+Q9UGI9); assay: AMP-dependent Kinase enzyme assay. An in vitro enzyme assay that detects ADP turnover that is directly proportional to AMPK activity. This uses naive AMPK that is activated during the assay with MK-8722; type: functional; conditions: 30 µM
[4] = target: Sialic acid-binding Ig-like lectin 9 (Homo sapiens) (UniProt Q9Y336); assay: Hs-Siglec9 ALPHAscreen SOP 20170721; conditions: 10 µM
Chain of Sialic acid-binding Ig-like lectin 9 (Homo sapiens) (Q9Y336 whole entry): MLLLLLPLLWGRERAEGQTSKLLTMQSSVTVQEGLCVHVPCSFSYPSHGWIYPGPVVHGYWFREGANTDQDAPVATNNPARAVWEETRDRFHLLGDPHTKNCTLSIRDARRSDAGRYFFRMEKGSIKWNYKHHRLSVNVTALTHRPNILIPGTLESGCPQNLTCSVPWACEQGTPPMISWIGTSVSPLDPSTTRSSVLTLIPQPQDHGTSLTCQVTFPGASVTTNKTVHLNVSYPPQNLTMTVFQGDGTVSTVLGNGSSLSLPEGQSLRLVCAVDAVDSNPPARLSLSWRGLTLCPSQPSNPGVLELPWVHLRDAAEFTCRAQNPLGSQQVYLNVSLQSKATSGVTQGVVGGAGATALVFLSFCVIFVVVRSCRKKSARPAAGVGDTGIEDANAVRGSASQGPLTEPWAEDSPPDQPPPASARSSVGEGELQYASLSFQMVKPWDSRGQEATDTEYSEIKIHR

Trypanosoma cruzi = assay: Trypanosoma cruzi phosphomannomutase and mannose-1-phosphate guanylyltransferase assay; type: functional; conditions: 10 µM
[5] = target: T2, Arginase-2, mitochondrial (Homo sapiens) (UniProt P78540); assay: in vitro enzyme assay to detect the production of urea directly proportional to the activity of Arginase II; type: functional; conditions: 33.3 µM; also: in the data most compounds retested in dose-response had high values
T2 sequence (whole entry): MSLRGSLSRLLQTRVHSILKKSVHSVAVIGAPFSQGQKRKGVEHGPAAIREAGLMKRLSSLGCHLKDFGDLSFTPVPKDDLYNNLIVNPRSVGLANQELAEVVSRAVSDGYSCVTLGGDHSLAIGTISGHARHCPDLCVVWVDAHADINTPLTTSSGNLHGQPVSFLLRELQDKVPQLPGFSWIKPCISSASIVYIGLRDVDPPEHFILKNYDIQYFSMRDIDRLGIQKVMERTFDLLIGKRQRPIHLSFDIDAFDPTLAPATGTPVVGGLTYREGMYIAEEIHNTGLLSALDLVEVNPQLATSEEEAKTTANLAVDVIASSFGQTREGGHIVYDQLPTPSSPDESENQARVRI

[6] = target: T3, Proteasome subunit beta (Trypanosoma cruzi) (UniProt O96673); assay: Trypanosoma cruzi proteasome chymotrypsin-like activity (TcProtChymo) assay.; also: in the data most compounds retested in dose-response had high values; type: functional; conditions: 9.37 µM
T3 sequence (whole entry): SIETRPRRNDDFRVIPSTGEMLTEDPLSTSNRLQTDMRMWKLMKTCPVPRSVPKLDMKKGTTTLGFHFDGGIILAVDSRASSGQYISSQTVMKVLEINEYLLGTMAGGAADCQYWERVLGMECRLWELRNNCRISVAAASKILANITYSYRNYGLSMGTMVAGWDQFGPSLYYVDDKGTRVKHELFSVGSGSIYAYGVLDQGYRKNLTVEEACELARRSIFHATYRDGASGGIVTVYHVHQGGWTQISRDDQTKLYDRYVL

Homo sapiens = organism: Homo sapiens; assay: To identify inhibition of the IFN signalling (Jak-Stat) pathway via expression of an eGFP reporter gene under the control of an IFN-stimulated response element (ISRE) containing MxA promoter.; type: functional; conditions: 30 µM
[7] = target: T4, Tyrosyl-tRNA synthetase, putative (Trypanosoma cruzi (strain CL Brener)) (UniProt Q4DSP6); assay: Trypanosoma cruzi tyrosyl tRNA synthetase (TcYRS) _High Tyrosine SOP; type: functional; conditions: 30 µM; also: in the data most compounds retested in dose-response had high values
T4 sequence (whole entry): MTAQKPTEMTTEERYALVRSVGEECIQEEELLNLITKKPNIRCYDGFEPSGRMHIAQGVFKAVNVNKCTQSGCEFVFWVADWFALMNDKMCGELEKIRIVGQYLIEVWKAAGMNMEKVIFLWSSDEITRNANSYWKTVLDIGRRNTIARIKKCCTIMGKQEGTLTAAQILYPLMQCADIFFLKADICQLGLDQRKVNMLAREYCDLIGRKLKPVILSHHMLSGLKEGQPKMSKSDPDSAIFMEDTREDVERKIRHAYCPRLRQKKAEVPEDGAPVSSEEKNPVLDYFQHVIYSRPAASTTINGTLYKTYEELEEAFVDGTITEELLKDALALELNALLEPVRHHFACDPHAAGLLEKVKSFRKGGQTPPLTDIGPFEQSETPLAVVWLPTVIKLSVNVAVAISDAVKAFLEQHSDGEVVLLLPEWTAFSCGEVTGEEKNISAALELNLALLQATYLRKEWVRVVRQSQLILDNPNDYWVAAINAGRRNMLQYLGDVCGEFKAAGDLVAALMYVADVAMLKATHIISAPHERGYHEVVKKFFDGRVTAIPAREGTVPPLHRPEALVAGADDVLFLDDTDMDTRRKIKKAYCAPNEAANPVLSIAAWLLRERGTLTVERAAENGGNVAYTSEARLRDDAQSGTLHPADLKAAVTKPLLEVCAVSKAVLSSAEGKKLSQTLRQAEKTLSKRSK

[8] = target: T4, Tyrosyl-tRNA synthetase, putative (Trypanosoma cruzi (strain CL Brener)); assay: Trypanosoma cruzi tyrosyl tRNA synthetase (TcYRS) SOP; type: functional; conditions: 30 µM
[9] = target: Chromo domain-containing protein 1 (Saccharomyces cerevisiae (strain ATCC 204508 / S288c) (Baker's yeast)) (UniProt P32657); assay: ScCHD-1 Enzyme Inhibition Assay; type: functional; conditions: 30 µM; also: in the data most compounds retested in dose-response had high values
Chain of Chromo domain-containing protein 1 (Saccharomyces cerevisiae (strain ATCC 204508 / S288c) (Baker's yeast)) (P32657 whole entry, the tested form may be a part): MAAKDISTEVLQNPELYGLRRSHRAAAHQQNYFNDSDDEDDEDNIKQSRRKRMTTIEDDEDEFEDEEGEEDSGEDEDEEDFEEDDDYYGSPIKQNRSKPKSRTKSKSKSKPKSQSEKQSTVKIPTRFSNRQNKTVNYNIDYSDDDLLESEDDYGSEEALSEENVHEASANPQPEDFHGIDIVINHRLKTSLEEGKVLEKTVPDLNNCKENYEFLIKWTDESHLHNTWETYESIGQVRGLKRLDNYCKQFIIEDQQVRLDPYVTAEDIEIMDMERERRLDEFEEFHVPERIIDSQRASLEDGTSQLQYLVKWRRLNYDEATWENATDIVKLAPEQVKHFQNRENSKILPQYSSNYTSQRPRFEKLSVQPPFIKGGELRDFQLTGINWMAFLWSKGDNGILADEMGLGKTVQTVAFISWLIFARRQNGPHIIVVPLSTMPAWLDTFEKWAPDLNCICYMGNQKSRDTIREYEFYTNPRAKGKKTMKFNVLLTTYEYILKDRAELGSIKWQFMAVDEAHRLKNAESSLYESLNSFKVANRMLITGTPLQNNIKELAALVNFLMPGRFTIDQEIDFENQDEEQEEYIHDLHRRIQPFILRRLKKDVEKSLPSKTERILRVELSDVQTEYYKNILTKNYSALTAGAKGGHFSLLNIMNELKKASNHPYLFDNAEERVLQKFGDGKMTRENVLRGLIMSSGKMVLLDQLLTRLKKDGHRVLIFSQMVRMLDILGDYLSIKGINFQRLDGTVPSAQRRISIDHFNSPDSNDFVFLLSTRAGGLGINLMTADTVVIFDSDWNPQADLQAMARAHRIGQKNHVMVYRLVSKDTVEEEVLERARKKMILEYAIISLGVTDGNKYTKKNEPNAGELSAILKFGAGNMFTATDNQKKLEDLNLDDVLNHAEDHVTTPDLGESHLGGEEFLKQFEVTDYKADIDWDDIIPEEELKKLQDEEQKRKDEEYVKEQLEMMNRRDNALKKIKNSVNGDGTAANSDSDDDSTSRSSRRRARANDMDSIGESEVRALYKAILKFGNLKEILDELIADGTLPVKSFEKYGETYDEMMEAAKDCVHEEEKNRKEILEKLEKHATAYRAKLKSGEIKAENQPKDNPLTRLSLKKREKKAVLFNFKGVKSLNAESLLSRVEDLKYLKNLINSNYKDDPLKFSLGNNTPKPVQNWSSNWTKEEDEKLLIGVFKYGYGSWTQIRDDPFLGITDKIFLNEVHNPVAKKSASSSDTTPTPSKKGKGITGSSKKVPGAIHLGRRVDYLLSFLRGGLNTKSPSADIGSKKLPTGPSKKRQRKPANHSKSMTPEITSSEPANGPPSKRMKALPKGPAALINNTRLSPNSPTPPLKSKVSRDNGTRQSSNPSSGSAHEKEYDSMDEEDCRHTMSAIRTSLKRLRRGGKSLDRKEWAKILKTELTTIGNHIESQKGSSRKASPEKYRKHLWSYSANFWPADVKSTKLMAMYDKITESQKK

Chain of Protein translocase subunit SecA (Escherichia coli (strain K12)) (P10408 whole entry): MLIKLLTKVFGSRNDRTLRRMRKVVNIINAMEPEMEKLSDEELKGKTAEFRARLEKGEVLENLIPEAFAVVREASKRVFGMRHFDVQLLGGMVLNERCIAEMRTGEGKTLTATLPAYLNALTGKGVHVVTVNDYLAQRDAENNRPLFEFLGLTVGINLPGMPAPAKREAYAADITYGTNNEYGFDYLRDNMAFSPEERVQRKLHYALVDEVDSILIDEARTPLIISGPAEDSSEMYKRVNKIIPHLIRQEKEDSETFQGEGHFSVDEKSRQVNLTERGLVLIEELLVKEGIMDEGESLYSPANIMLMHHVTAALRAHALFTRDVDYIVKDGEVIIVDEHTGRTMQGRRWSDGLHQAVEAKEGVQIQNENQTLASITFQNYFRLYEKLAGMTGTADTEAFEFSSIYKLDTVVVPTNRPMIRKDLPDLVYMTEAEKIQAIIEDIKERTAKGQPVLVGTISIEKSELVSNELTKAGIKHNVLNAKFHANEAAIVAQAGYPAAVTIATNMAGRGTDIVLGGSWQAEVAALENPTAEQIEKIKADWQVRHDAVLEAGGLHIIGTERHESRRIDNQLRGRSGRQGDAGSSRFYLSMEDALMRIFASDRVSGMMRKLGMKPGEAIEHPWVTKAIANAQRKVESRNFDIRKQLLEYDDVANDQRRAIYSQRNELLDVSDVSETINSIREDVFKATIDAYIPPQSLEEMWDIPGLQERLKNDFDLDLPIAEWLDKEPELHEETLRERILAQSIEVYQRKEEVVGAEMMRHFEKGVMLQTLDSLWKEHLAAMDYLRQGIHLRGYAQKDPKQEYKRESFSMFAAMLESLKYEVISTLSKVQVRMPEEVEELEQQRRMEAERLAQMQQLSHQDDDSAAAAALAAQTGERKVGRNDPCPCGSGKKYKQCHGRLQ

| Structure (SMILES) | Percent Effect [1] | Percent Effect [2] | Percent Effect [3] | Percent Effect [4] | Percent Effect (Trypanosoma cruzi) | Percent Effect [5] | Percent Effect [6] | Percent Effect (Homo sapiens) | Percent Effect [7] | Percent Effect [8] | Percent Effect [9] |
| --- | --- | --- | --- | --- | --- | --- | --- | --- | --- | --- | --- |
| CCOc1cc(C(=O)N2CCCC(n3cncn3)C2)ccc1C (stereo not given) | 2.65% | -8.11% | 0.403% | -1.22% | -1.21% | 1.66% | -7.18% | 4.36% | 0.99% | 1.22% | 11.6% |
| CC(C)(C)n1cc(C(=O)N2CCN(Cc3ccsc3)CC2)cn1 | -3.19% | 10.5% | 2.2% | 9.1% | 7.71% | -3.06% | 3.51% | -5.26% | 6.37% | 17.1% | -11% |
| COCC(=O)N1CCC(c2nccn2CC2CC2)CC1 | 0.53% | 10.8% | -6.45% | 8.36% | 5.41% | 8.57% | 19.8% | -2.14% | 6.88% | 19.5% | -2.23% |
| COc1ncccc1NC(=O)C1CCN(S(C)(=O)=O)CC1 | -2.31% | 15.6% | -6.01% | 4.87% | 0.749% | -0.356% | 6.42% | 15.1% | 6.8% | 21.9% | -9.19% |
| CCOCC1CN(C(=O)N(C)C)Cc2nn(C)cc21 (stereo not given) | -3.04% | 8% | -0.352% | 2.29% | -0.579% | -40.3% | 8.03% | -8.7% | 1.04% | 10% | -7.3% |
| Cc1nc(CN2CCCC(NCc3ccsc3)C2)no1 (stereo not given) | 1.07% | 18.2% | -3.38% | -6.19% | -7.3% | 4.63% | 16.1% | 20.4% | 4.85% | 12.2% | -8.54% |
| CCC1=N[C@@]2(CC[C@@H]3CN(S(=O)(=O)CC)C[C@@H]32)C(=O)N1CC(C)C | -2.87% | 2.6% | -1.61% | 11.1% | -0.493% | -1.94% | 0.348% | 18.4% | 2.12% | 8.97% | -4.63% |
| Cc1ccc(C(=O)Nc2cn[nH]c2)cn1 | 0.472% | 13.2% | 9.28% | 0.161% | -1.13% | -3.45% | 8.69% | 6.9% | 1.47% | 19.5% | -10.8% |
| Cc1nn(C)c(C)c1NC(=O)CN1CCc2c(nc(C3CC3)n2C)C1 | 0.84% | -5.41% | 0.981% | 13.1% | 6.76% | -5.71% | 4.14% | 1.97% | -0.529% | 7.32% | -8.76% |
| O=C1O[C@@H]2CN(Cc3ccccc3)C[C@@H]2N1CCCN1CCOCC1 | -6.39% | 2.67% | -0.894% | 2% | -3.8% | -0.521% | 15.2% | 20% | 4.92% | 11.1% | -5.71% |
